# Inconclusive results are not listed. Active and inactive are the calls of the source. Unless noted, the call rests on the fitted dose curve.
# Legend:
# [1] = molecular target: Glucocorticoid receptor (Homo sapiens) (UniProt P04150); experiment: qHTS assay for small molecule agonists of glucocorticoid receptor signaling (AID 588532; active means well fitted curve in the direction sought with a large enough effect in the signal ratio, with a control signal flat; the % refers to the signal ratio;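 further: 100% = dexamethasone at 0.1 µM and 0% = DMSO only wells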); conditions: HeLa MMTV-bla, beta-lactamase ratio, agonist, 18 h; activation: stronger effect = higher value, percent of dexamethasone control, DMSO zero
# Procedure, shortened: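 Cells were plated and rested 3-5 h at 37 C, compounds were added in titration and incubated 18 h, then CCF4 substrate was loaded for 2 h at RT before reading blue/green fluorescence. EC50 came from Hill-equation fitting.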
# [2] = molecular target: Glucocorticoid receptor (Homo sapiens) (UniProt P04150); experiment: qHTS assay for small molecule antagonists of glucocorticoid receptor signaling (AID 588533; active means well fitted inhibition curve with a large enough effect in the signal ratio, with a control signal flat, not every such curve was filed as active; the % refers to the signal ratio; further: on the % scale 0 is the no-effect control and ±100 the full control effect)
# Procedure, shortened: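 Antagonist-mode qHTS: compound titrations added to GRE-bla HeLa cells, then dexamethasone 2 nM final; 18 h, 37 C. CCF4 FRET fluorescence normalized to dexamethasone and DMSO; IC50 from Hill fit.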
# [3] = molecular target: Peroxisome proliferator-activated receptor delta (Homo sapiens) (UniProt Q03181); experiment: qHTS assay for small molecule agonists of peroxisome proliferator-activated receptor delta signaling (AID 588534);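 further: 0% = DMSO basal wells and 100% = positive control agonist at 10 µM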
# Procedure, shortened: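 Agonist-mode qHTS; reporter cells, 5 hrs 37 C pre-incubation; compound titration, 18 hrs 37 C; CCF4 dye, 2 hrs RT; fluorescence read. EC50/efficacy via Hill fit.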
# [4] = qHTS assay for small molecule antagonists of peroxisome proliferator-activated receptor delta signaling (AID 588535; active means well fitted inhibition curve with a large enough effect in the signal ratio, with a control signal flat, not every such curve was filed as active; the % refers to the signal ratio;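 on max response: cells co-treated with a PPAR-delta agonist as stimulator during compound exposure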); conditions: HEK293T PPARd-UAS-bla, beta-lactamase FRET ratio, 18 h; 460 nm channel
# Procedure, shortened: (§1)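 Fluorescence from CCF4-loaded GeneBLAzer PPAR-delta-UAS-bla HEK293T cells (2 hrs RT loading) quantified reporter inhibition after an 18 hr, 37 C compound exposure across a titration.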
# [5] = molecular target: Peroxisome proliferator-activated receptor delta (Homo sapiens) (UniProt Q03181); experiment: as above
# Procedure, shortened: as §1
# [6] = molecular target: Peroxisome proliferator-activated receptor gamma (Homo sapiens) (UniProt P37231); experiment: qHTS assay for small molecule agonists of peroxisome proliferator-activated receptor gamma signaling (AID 588536; active means well fitted curve in the direction sought with a large enough effect in the signal ratio, with a control signal flat, not every such curve was filed as active; the % refers to the signal ratio;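 further: 0% = DMSO basal wells and 100% = rosiglitazone at 2 µM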)
# Procedure, shortened: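 Compound treatment: 16 h, 37 C, HEK293 GeneBLAzer cells. Detection: CCF4, 2 h RT. Values: Hill-fit EC50, efficacy as % of 2 uM rosiglitazone.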
# [7] = molecular target: Peroxisome proliferator-activated receptor gamma (Homo sapiens) (UniProt P37231); experiment: qHTS assay for small molecule antagonists of peroxisome proliferator-activated receptor gamma signaling (AID 588537; active means well fitted inhibition curve with a large enough effect in the signal ratio, with a control signal flat, not every such curve was filed as active; the % refers to the signal ratio;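 further: reporter cells co-stimulated with 50 nM rosiglitazone agonist during compound treatment; % of control where 0% means no effect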)
# Procedure, shortened: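 Fluorescence at 460 and 530 nm (405 nm excitation) reported beta-lactamase cleavage of CCF4 after 2 h room-temperature loading. HEK293 reporter cells in 1% charcoal/dextran-treated FBS had received compound and rosiglitazone for 16 h.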
# [8] = qHTS assay for small molecule agonists of retinoid X receptor alpha signaling (AID 588544); conditions: HEK293T RXRa-UAS-bla, beta-lactamase reporter, 18 h; 530 nm emission;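 on activation: 0% = DMSO basal wells and 100% = reference agonist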
# [9] = molecular target: Retinoic acid receptor RXR-alpha (Homo sapiens) (UniProt P19793); experiment: as above
# [10] = molecular target: Thyroid hormone receptor beta (Homo sapiens) (UniProt P10828); experiment: qHTS assay for small molecule agonists of thyroid hormone receptor beta signaling (AID 588545)
# Procedure, shortened: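 HEK 293 TR-UAS-bla; agonist mode; 18 hrs, 37 C; CCF4, ex 405/em 460 and 530 nm; norm. T3 10 nM = 100%, DMSO = 0%; Hill fit → EC50, efficacy.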
# [11] = qHTS assay for small molecule antagonists of retinoid X receptor alpha signaling (AID 588546; active means well fitted inhibition curve with a large enough effect in the signal ratio, with a control signal flat, not every such curve was filed as active; the % refers to the signal ratio;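 further: cells stimulated with 9-cis-retinoic acid as agonist; on the % scale 0 is the no-effect control and ±100 the full control effect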); conditions: HEK293T RXRa-UAS-bla, beta-lactamase ratio, antagonist mode; measured here: W530 green channel, cytotoxicity proxy
# Procedure, shortened: (§2)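 Beta-lactamase reporter inhibition, read as CCF4 fluorescence ratio (ex 405, em 460/530 nm) after 2 h at RT. HEK293T UAS-bla cells, 2500/well, were stimulated with 9-cis-RA at 500 or 100 nM final alongside test compound for 18 h at 37 C.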
# [12] = molecular target: Retinoic acid receptor RXR-alpha (Homo sapiens) (UniProt P19793); experiment: as above; conditions: HEK293T RXRa-UAS-bla, beta-lactamase ratio, antagonist mode
# Procedure, shortened: as §2
# [13] = molecular target: Thyroid hormone receptor beta (Homo sapiens) (UniProt P10828); experiment: qHTS assay for small molecule antagonists of thyroid hormone receptor beta signaling (AID 588547; active means well fitted inhibition curve with a large enough effect in the signal ratio, with a control signal flat, not every such curve was filed as active; the % refers to the signal ratio;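 further: cells stimulated with 0.4 nM T3 agonist during compound exposure; series mostly up to about 77 µM; on the % scale 0 is the no-effect control and ±100 the full control effect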); conditions: TR-UAS-bla HEK293, beta-lactamase ratio, antagonist mode, 18 h
# Procedure, shortened: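 TR-UAS-bla GripTite HEK293 cells in 2% charcoal/dextran FBS medium; compounds 0.59 nM to 92 uM with T3 at 0.4nM final, 18 h at 37 C. Beta-lactamase read by CCF4 fluorescence (460/530 nm); Hill fits gave IC50 and efficacy.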
# [14] = qHTS assay for small molecule activators of the p53 signaling pathway (AID 651743; active means well fitted activation curve with a large enough effect in the signal ratio, not every such curve was filed as active; the % refers to the signal ratio; further: series mostly up to about 92 µM; % of control where 0% means no effect); conditions: HCT-116 p53RE-bla, beta-lactamase FRET ratio, 16 h; activation: stronger effect = higher value
# Procedure, shortened: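 Following 16 hours of compound exposure at 37 C, HCT-116 cells bearing the p53RE-bla reporter were loaded with LiveBLAzer B/G FRET substrate for 2 hours at room temperature and fluorescence intensity was recorded.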
# [15] = qHTS assay for environmental chemicals that activate the Aryl hydrocarbon Receptor (AhR) signaling pathway (AID 651777; active means well fitted curve in the direction sought with a large enough effect; an effect the other way counts as inactive or inconclusive; further: % of control where 0% means no effect; nearly all actives have a fitted effect of over 15% in size); conditions: 1A2-DRE human hepatoma cells, luciferase, 24 h; activation: stronger effect = higher value
# Procedure, shortened: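 Human hepatoma 1A2-DRE cells, stably carrying a dioxin response element and CYP1A2 promoter driving luciferase, were exposed to compounds for 24 hr at 37 C and 5% CO2. Luciferase signal was then read after 30 min One-Glo at room temperature.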
# [16] = molecular target: Peroxisome proliferator-activated receptor alpha (Homo sapiens) (UniProt Q07869); experiment: qHTS assay for small molecule agonists of the peroxisome proliferator-activated receptor alpha (PPARalpha) signaling pathway (AID 651778; active means well fitted curve in the direction sought with a large enough effect; an effect the other way counts as inactive or inconclusive; further: % of control where 0% means no effect); conditions: PathHunter PPARalpha complementation, chemiluminescence, 6 h; max response: stronger effect = higher value
# Procedure, shortened: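 Enzyme-fragment complementation assay in which ligand-bound PPARalpha translocates and forms an active enzyme that generates chemiluminescence. Cells were plated overnight, exposed to compound for 6 hr at 37 C, and then given detection reagent for 60 min at room temperature.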
# [17] = qHTS assay for small molecule agonists of the antioxidant response element (ARE) signaling pathway measured by Nrf2-dependant transcriptional activity - cell viability counter screen (AID 720653; active means well fitted curve in the direction sought with a large enough effect in the repeat runs; an effect the other way counts as inactive or inconclusive; further: on the % scale 0 is the no-effect control and ±100 the full control effect); conditions: ARE-bla HepG2 viability, CellTiter-Glo ATP luminescence, 16 h; max response: stronger effect = lower value
# Procedure, shortened: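 ARE-bla HepG2 cells treated with compounds for 16 h at 37C; this counter screen measures viability as intracellular ATP by CellTiter-Glo luminescence after 30 min at room temperature.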
# [18] = qHTS assay for cell viability of HEK293 cells (AID 743288; active means well fitted curve in the direction sought with a large enough effect; an effect the other way counts as inactive or inconclusive; further: on the % scale 0 is the no-effect control and ±100 the full control effect; nearly all actives have a fitted effect of over 50% in size); conditions: ATP luminescence (CellTiter-Glo), 18 h; max response: stronger effect = lower value
# Procedure, shortened: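 Viable-cell counts were inferred from luciferase-based ATP content in HEK293 cells seeded at 2,000/well, pre-incubated ≥5 h, then dosed with DMSO-solubilised compounds for 18 h at 37 C.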
# [19] = qHTS assay for cell viability of the p53RE-bla HCT-116 cell line (AID 743292; active means well fitted curve in the direction sought with a large enough effect; an effect the other way counts as inactive or inconclusive; further: on the % scale 0 is the no-effect control and ±100 the full control effect; nearly all actives have a fitted effect of over 55% in size)
# Procedure, shortened: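 CellSensor p53RE-bla HCT-116 cells, 4,000/well, preincubated 5 h at 37 C, then exposed to compounds in DMSO for 16 h at 37 C. Viability read as CellTiter-Glo luminescence (intracellular ATP) after 30 min at room temperature.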
# [20] = molecular target: Nuclear receptor subfamily 1 group I member 2 (Rattus norvegicus) (UniProt Q9R1A7); experiment: qHTS assay for small molecule activators of the rat pregnane X receptor (rPXR) signaling pathway (AID 651751; call rule not given here; further: 0% is about no effect); conditions: rPXR reporter cells, luciferase (One-Glo), 24 h
# [21] = molecular target: Vitamin D3 receptor (Homo sapiens) (UniProt P11473); experiment: qHTS assay for small molecule antagonists of vitamin D receptor signaling (AID 588541)
# Procedure, shortened: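 VDR-UAS-bla HEK293T cells in 2% charcoal-stripped FBS were stimulated with 1-alpha,25-dihydroxyvitamin D3 (3 nM final) plus compound for 16 h at 37 C. The beta-lactamase CCF4 readout was normalized to 50 nM agonist and DMSO, and Hill fits gave IC50.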
# [22] = molecular target: Vitamin D3 receptor (Homo sapiens) (UniProt P11473); experiment: qHTS assay for small molecule agonists of vitamin D receptor signaling (AID 588543);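 further: 0% = DMSO basal and 100% = reference agonist control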
# Procedure, shortened: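 Reporter cells (HEK293T, VDR-UAS-bla) were seeded in medium with 2% charcoal-stripped serum and incubated 5 h, then compounds in concentration series were added for 16 h at 37 °C. Stimulation was scaled between DMSO basal and 50 nM 1α,25-dihydroxyvitamin D3.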
# [23] = qHTS assay for small molecule activators of the nuclear factor-kappa B (NF-kB) signaling pathway (AID 651749; active means well fitted activation curve with a large enough effect in the signal ratio; the % refers to the signal ratio; further: series mostly up to about 77 µM; % of control where 0% means no effect); conditions: NF-kB-bla ME-180 cells, beta-lactamase FRET ratio, 16 h; activation: stronger effect = higher value
# Procedure, shortened: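 In this qHTS format, compounds acting as activators increase NF-kB-driven beta-lactamase in ME-180 cells, measured as disrupted FRET after 16 hr exposure at 37C and 5% CO2.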
# [24] = qHTS assay for small molecule agonists of the antioxidant response element (ARE) signaling pathway measured by Nrf2-dependant transcriptional activity (AID 720636; active means well fitted curve in the direction sought with a large enough effect in the repeat runs; an effect the other way counts as inactive or inconclusive; further: % of control where 0% means no effect)
# Procedure, shortened: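 ARE-luc HepG2 cells carrying an Nrf2-responsive luciferase reporter were plated in medium with 1% dialyzed FBS, left 6 hr at 37 C to attach, then exposed to compound for 16 hr. Luciferase luminescence was read after ONE-Glo addition.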
# [25] = qHTS assay for small molecule activators of the human pregnane X receptor (PXR) signaling pathway (AID 720659; call rule not given here; further: 0% is about no effect)
# [26] = qHTS assay for small molecule agonists of the antioxidant response element (ARE) signaling pathway (AID 651741; active means well fitted activation curve with a large enough effect in the signal ratio; the % refers to the signal ratio; further: % of control where 0% means no effect)
# Procedure, shortened: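 Stably integrated ARE-beta-lactamase reporter HepG2 cells; 16 h compound incubation, 37 C; LiveBLAzer FRET substrate 2 h at room temperature; fluorescence intensity.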
# Chain of Thyroid hormone receptor beta (Homo sapiens) (P10828 whole entry, looked up): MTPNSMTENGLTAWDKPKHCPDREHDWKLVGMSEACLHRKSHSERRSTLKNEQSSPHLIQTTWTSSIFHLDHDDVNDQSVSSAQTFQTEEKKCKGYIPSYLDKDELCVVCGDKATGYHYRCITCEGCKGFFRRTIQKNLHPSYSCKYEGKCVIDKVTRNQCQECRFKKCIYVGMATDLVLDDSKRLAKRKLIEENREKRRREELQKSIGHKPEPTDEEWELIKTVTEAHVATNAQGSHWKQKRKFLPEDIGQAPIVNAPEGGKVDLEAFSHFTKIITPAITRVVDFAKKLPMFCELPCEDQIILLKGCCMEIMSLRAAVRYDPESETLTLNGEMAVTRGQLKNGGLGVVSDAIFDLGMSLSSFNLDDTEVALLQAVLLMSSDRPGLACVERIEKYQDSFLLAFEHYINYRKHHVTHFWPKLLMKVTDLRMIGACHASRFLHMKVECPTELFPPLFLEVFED
# Chain of Glucocorticoid receptor (Homo sapiens) (P04150 whole entry, looked up): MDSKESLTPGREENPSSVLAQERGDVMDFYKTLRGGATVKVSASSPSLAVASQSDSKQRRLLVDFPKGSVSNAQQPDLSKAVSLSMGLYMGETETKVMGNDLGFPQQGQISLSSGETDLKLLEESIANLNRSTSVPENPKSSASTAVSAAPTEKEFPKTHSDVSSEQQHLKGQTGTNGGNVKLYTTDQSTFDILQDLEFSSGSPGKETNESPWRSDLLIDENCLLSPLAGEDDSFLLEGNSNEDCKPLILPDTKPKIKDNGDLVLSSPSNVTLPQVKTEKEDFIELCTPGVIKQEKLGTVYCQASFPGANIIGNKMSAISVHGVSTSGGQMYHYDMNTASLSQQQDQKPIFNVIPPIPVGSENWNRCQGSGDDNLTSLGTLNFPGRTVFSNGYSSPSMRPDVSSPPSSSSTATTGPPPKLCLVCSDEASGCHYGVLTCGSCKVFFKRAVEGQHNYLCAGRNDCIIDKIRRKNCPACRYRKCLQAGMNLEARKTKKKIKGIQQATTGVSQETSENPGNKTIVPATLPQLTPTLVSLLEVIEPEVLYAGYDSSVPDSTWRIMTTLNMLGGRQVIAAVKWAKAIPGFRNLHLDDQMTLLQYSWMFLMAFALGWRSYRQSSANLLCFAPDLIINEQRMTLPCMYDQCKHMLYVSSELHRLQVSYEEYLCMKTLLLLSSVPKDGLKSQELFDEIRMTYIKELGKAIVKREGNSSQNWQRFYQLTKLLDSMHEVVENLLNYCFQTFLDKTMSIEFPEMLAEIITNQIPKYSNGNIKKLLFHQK
# Chain of Peroxisome proliferator-activated receptor delta (Homo sapiens) (Q03181 whole entry, looked up): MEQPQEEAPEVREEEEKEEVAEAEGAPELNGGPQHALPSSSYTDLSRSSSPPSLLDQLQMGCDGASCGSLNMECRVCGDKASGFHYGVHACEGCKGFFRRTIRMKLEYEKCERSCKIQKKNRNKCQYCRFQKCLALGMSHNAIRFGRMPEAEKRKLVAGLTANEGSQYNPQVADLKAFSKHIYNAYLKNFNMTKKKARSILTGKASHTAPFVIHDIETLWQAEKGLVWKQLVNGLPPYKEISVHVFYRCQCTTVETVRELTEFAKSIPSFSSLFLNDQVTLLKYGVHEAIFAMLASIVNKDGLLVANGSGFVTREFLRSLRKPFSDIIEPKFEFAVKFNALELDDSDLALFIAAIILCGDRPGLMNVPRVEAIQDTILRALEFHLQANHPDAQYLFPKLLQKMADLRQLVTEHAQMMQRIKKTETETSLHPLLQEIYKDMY
# Chain of Peroxisome proliferator-activated receptor alpha (Homo sapiens) (Q07869 whole entry, looked up, the tested form may be a part): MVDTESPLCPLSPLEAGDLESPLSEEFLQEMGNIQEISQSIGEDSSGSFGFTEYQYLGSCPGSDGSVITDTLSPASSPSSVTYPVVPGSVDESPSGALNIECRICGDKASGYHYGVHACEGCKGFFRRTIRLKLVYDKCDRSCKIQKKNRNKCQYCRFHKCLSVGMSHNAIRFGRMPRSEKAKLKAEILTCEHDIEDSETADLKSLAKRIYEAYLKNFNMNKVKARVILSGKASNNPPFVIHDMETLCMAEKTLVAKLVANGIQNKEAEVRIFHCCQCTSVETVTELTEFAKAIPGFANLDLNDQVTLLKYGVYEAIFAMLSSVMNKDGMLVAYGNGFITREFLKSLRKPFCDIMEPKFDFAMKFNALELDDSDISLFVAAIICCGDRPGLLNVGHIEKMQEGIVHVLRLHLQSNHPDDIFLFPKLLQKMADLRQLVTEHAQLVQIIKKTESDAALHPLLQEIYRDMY
# Chain of Peroxisome proliferator-activated receptor gamma (Homo sapiens) (P37231 whole entry, looked up): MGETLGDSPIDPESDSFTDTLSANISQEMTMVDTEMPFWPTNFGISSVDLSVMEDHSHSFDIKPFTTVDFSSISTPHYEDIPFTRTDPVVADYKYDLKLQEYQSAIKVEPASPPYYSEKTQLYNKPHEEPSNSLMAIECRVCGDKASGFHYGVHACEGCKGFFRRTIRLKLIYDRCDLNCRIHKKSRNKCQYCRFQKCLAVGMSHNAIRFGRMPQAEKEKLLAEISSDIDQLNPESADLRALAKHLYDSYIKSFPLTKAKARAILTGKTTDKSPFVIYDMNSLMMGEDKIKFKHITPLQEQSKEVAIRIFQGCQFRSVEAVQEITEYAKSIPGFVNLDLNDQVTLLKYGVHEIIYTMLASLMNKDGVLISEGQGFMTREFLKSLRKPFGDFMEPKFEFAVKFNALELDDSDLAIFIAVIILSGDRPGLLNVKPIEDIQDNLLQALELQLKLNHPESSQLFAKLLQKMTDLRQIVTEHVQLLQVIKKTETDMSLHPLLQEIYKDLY
# Chain of Retinoic acid receptor RXR-alpha (Homo sapiens) (P19793 whole entry, looked up): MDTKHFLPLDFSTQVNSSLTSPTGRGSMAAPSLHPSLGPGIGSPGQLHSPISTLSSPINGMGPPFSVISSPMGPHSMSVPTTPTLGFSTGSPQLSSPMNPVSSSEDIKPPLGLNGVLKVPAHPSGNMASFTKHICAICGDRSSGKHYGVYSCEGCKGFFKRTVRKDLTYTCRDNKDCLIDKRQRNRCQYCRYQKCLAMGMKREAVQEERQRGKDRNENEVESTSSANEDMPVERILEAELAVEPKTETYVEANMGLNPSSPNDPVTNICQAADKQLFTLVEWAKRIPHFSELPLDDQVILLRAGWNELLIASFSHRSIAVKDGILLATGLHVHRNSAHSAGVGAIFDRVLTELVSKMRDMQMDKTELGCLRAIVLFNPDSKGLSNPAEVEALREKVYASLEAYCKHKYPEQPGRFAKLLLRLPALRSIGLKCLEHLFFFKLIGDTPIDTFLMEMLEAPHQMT
# Chain of Nuclear receptor subfamily 1 group I member 2 (Rattus norvegicus) (Q9R1A7 whole entry, looked up): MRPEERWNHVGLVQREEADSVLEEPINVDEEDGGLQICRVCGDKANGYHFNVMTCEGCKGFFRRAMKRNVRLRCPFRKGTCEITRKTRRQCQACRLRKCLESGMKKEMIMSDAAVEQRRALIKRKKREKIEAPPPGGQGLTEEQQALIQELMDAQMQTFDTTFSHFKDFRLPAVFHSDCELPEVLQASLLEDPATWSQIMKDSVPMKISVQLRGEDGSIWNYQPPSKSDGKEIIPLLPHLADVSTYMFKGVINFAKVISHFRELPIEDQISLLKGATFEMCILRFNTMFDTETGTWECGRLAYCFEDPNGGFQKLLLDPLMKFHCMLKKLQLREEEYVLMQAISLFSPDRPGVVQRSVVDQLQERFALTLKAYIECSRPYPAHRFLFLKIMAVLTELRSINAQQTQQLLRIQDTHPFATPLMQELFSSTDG
# Chain of Vitamin D3 receptor (Homo sapiens) (P11473 whole entry, looked up): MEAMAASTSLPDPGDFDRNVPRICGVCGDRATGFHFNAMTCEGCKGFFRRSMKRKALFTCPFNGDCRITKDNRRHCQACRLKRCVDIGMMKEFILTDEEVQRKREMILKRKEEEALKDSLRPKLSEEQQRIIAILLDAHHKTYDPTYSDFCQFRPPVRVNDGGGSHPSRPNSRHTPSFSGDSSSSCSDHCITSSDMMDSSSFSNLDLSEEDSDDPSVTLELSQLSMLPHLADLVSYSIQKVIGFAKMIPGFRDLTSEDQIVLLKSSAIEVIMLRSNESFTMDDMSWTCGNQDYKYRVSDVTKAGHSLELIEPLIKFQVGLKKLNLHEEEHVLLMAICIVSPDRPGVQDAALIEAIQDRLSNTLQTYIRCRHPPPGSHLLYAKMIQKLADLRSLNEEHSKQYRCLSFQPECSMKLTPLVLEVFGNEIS
structure (smiles),measurement,setting,value
CCNc1nc(Cl)nc(NC(C)(C)C#N)n1,activation,[1],-6.13% (inactive)
same,Potency,[2],inactive
same,outcome,[3],inactive
same,max response,[4],32.2%
same,Potency,[5],inactive
same,Potency,[6],inactive
same,Potency,[7],inactive
same,max response,[8],-4.23%
same,Potency,[9],inactive
same,Potency,[10],inactive
same,max response,[11],0.495%
same,max response,[12],-7.14% (inactive)
same,activity change % (negative = inhibition),[13],-10.7% (inactive)
same,activation,[14],-4.15% (inactive)
same,activation,[15],1.84% (inactive)
same,max response,[16],0.299% (inactive)
same,max response,[17],-18.8% (inactive)
same,max response,[18],4.63% (inactive)
same,Potency,[19],inactive
same,max response,[20],-0.0883% (inactive)
S=C([S-])NCCNC(=S)[S-].S=C([S-])NCCNC(=S)[S-].[Mn+2].[Zn+2],activation,[1],13.6% (inactive)
same,Potency,[21],inactive
CCOP(=S)(OCC)OC(Cl)C(Cl)(Cl)Cl (stereo not given),activation,[1],11.6% (inactive)
same,Potency,[2],inactive
same,Potency,[6],inactive
same,Potency,[7],inactive
same,outcome,[22],inactive
same,Potency,[10],inactive
same,max response,[11],-12.5%
same,max response,[12],-15% (inactive)
same,activity change % (negative = inhibition),[13],7.52% (inactive)
same,activation,[14],-0.781% (inactive)
same,activation,[23],0.0553% (inactive)
same,activation,[15],0.044% (inactive)
same,max response,[16],-1.33% (inactive)
same,Potency,[24],inactive
same,max response,[17],-3.95% (inactive)
same,max response,[18],-12.8% (inactive)
same,max response,[20],0.487% (inactive)
same,outcome,[25],inactive
CC1(C)C(C=C(Cl)Cl)[C@H]1C(=O)OCc1cccc(Oc2ccccc2)c1 (stereo not given in full),activation,[1],0.728% (inactive)
same,outcome,[22],inactive
same,max response,[8],-6.06%
same,Potency,[9],inactive
same,activation,[15],0.692% (inactive)
COc1cc(OC)nc(Sc2cccc(Cl)c2C(=O)O)n1,activation,[1],5.02% (inactive)
same,Potency,[2],inactive
same,Potency,[6],inactive
same,Potency,[7],inactive
same,Potency,[21],inactive
same,outcome,[22],inactive
same,max response,[8],-16.4%
same,Potency,[9],inactive
same,Potency,[10],inactive
same,max response,[11],-2.85%
same,max response,[12],-5.7% (inactive)
same,activity change % (negative = inhibition),[13],6.23% (inactive)
same,Potency,[26],inactive
same,activation,[14],-0.496% (inactive)
same,activation,[23],0.833% (inactive)
same,max response,[16],-1.08% (inactive)
same,Potency,[24],inactive
same,max response,[17],-2.11% (inactive)
same,max response,[18],-8.52% (inactive)
same,Potency,[19],inactive
same,max response,[20],3.18% (inactive)
same,outcome,[25],inactive
CC/C(=N\OC/C=C/Cl)C1=C(O)CC(C2CCOCC2)CC1=O (stereo not given),Potency,[2],inactive
same,outcome,[3],inactive
same,max response,[4],17.7%
same,Potency,[5],inactive
same,Potency,[6],inactive
same,Potency,[7],inactive
same,Potency,[21],inactive
same,outcome,[22],inactive
same,max response,[8],-4.82%
same,Potency,[9],inactive
same,Potency,[10],inactive
same,max response,[11],0.449%
same,max response,[12],3.36% (inactive)
same,activity change % (negative = inhibition),[13],-7.66% (inactive)
same,activation,[14],-3.67% (inactive)
same,activation,[23],-1.9% (inactive)
same,activation,[15],0.936% (inactive)
same,max response,[16],-0.709% (inactive)
same,Potency,[24],inactive
same,max response,[17],1.41% (inactive)
same,max response,[18],3.9% (inactive)
same,Potency,[19],inactive
same,outcome,[25],inactive

# Source: PubChem BioAssay (NCATS)
